This note sets out measurements from PubChem BioAssay.

Values without a mark were called inactive. For some of these results: Entries with a potency or affinity are not part of this list. Activity calls are given as the source filed them. Unless noted, how the calls were made is not given here.

A short description of experiment [1]: antimalarial activity against Dd2 strain (AID 2302;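 active means growth inhibition above 50% at the single 2 µM test dose, taken to imply half-maximal potency below 2 µM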;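 further: 0% = DMSO untreated growth and 100% = chloroquine plus artemisinin killed control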). To be noted: P. falciparum Dd2 in RBCs, LDH growth readout, 72 h; at 2 µM; stronger effect = higher value.
A short description of experiment [2]: human hepatoma cell viability loss – ATP luminescence, cytotoxicity control for P. falciparum antimalarial project, primary screen (AID 2303;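 active means inhibition above 50%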;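 further: 0% = DMSO wells and 100% = digitonin-killed cells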). To be noted: HepG2 viability, 24-48 h, at 10 µM, stronger effect = higher value.
In experiment [3] the target is L-lactate dehydrogenase (Plasmodium falciparum (isolate CDC / Honduras)) (UniProt Q27743). The experiment is described as follows: PfLDH activity inhibition – cell lysate, 3D7 strain, counter-screen for P. falciparum growth inhibition project (AID 2304).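 Further: 0% = vehicle and 100% = reference inhibitor.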 To be noted: P. falciparum 3D7 crude extract, LDH APAD/NBT absorbance; at 2 µM; stronger effect = higher value. (Counterscreens check selectivity or assay interference.)
Chain of L-lactate dehydrogenase (Plasmodium falciparum (isolate CDC / Honduras)) (Q27743 whole entry, looked up): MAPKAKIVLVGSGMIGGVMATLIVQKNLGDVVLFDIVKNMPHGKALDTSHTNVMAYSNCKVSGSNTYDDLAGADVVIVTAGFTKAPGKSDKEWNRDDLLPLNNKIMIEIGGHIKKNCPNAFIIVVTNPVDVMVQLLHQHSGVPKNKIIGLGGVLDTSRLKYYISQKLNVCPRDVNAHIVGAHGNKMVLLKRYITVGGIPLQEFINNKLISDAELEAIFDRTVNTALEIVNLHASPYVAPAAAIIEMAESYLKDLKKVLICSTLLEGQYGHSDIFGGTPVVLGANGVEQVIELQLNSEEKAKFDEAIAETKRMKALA

Experiment [4] in a line: inhibition of 3D7 malaria parasite growth – strain 3D7 (AID 2306).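 Further: 0% = DMSO wells and 100% = chloroquine plus artemisinin control wells.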 Conditions: P. falciparum 3D7 erythrocytic growth, LDH absorbance, 72 h; at 2 µM; stronger effect = higher value.
Experiment [5] deals with Calcium-dependent protein kinase 1 (Plasmodium falciparum (isolate 3D7)) (UniProt P62344). The experiment can be described thus: PfCDPK1 kinase inhibitors, biochemical, TCAMS library (AID 1159585; cut-off not given, nearly all actives have IC50 up to about 0.98 µM;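 further: inhibitors leave more ATP so luminescence rises with inhibition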). Conditions: recombinant PfCDPK1, Kinase-Glo ATP depletion luminescence. (In general: In Kinase-Glo more light means more ATP remaining.)
Chain of Calcium-dependent protein kinase 1 (Plasmodium falciparum (isolate 3D7)) (P62344 whole entry, looked up): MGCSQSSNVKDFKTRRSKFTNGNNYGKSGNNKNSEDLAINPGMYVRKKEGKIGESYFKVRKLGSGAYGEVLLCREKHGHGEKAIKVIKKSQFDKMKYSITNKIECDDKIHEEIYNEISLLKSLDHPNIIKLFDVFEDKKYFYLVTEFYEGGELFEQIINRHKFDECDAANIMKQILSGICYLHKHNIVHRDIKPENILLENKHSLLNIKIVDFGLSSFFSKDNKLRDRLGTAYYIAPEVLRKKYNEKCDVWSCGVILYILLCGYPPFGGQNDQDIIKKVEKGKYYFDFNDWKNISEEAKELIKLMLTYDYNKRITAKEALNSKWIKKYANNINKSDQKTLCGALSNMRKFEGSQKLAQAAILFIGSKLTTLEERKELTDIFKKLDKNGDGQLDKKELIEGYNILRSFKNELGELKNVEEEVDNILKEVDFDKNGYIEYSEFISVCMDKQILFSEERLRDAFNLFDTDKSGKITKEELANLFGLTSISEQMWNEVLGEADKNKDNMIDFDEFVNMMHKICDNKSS
Experiment [6] addresses Plasmodium falciparum protein kinase 6 (PK6, PF3D7_1337100) (UniProt Q8IDW1). The experiment is described as follows: PfPK6 kinase inhibitors, biochemical, TCAMS library (AID 1159586). Conditions: recombinant PfPK6, Kinase-Glo ATP depletion luminescence.
In experiment [7] the target is Protein kinase 7 (PK7), Plasmodium falciparum 3D7 (PF3D7_0213400) (UniProt Q7YTF7). The experiment can be described thus: inhibition of Plasmodium PK7 catalytic activity – biochemical, TCAMS antimalarial set, Kinase-Glo luminescence (AID 1159587). Conditions: recombinant PfPK7, Kinase-Glo ATP depletion luminescence.
Chain of Protein kinase 7 (PK7), Plasmodium falciparum 3D7 (PF3D7_0213400) (Q7YTF7 1-343): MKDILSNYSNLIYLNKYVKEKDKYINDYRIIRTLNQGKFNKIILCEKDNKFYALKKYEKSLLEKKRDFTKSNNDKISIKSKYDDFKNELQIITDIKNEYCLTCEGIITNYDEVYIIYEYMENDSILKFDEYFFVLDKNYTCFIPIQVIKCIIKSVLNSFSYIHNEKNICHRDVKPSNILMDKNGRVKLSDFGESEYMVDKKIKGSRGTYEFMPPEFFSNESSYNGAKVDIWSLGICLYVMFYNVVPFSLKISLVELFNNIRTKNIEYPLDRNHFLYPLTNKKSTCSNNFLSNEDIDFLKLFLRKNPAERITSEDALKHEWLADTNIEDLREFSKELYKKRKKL
Experiment [8] has as its target Calcium-dependent protein kinase 4 (Plasmodium falciparum (isolate 3D7)) (UniProt Q8IBS5). The experiment can be described thus: PfCDPK4 kinase inhibitors, biochemical, TCAMS library (AID 1159588; cut-off not given, nearly all actives have IC50 up to about 0.91 µM). To be noted: recombinant PfCDPK4, Kinase-Glo ATP depletion luminescence.

Chain of Plasmodium falciparum protein kinase 6 (PK6, PF3D7_1337100) (Q8IDW1 1-305): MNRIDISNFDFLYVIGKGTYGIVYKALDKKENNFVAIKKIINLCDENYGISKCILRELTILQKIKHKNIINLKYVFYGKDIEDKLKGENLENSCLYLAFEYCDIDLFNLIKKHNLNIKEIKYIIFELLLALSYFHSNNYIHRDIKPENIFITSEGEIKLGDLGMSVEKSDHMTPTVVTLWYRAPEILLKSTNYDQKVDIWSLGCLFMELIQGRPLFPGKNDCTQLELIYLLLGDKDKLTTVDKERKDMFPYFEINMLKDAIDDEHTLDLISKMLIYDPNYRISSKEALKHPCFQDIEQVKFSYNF
Chain of Calcium-dependent protein kinase 4 (Plasmodium falciparum (isolate 3D7)) (Q8IBS5 whole entry, looked up): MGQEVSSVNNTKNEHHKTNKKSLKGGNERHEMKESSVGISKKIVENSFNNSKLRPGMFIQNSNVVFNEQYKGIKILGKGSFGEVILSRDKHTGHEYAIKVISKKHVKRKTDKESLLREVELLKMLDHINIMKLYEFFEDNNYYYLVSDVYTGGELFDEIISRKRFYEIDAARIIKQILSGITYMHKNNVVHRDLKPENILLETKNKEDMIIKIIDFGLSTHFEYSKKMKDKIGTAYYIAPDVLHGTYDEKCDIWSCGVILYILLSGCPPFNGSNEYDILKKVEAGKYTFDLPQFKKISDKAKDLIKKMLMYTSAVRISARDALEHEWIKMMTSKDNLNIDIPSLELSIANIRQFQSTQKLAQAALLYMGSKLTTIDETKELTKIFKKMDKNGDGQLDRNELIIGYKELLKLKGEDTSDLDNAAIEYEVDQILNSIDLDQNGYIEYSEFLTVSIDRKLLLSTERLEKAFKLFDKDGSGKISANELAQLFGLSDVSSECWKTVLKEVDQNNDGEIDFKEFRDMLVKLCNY

Turning to `Cc1[nH]c(C)c(-c2ccc(Oc3ccc(Cl)cc3Cl)cc2)c(=O)c1Br`, the growth inhibition in experiment [1] was 94% (active); in experiment [4], 98% (active). For the same molecule, the inhibition – broadly, the change of the read-out against control, counted positive when it falls – was 3% in experiment [2] and -5% in experiment [3]. Moreover, the outcome in experiment [5], in experiment [6], in experiment [7] and in experiment [8] was inactive.

In the case of `Clc1cccc(C=NNc2nc(Nc3ccccc3)nc(Nc3ccccc3)n2)c1`, the growth inhibition in experiment [1] was 15%; in experiment [4], 92% (active). The inhibition in experiment [2] was -5%; in experiment [3], -4%. Further, the result in experiment [5], in experiment [6], in experiment [7] and in experiment [8] was inactive.

As for `Cc1cn(CC(=O)Nc2cccc(-c3cccc(-c4nc5c(C)cccc5[nH]4)c3)c2)c(=O)[nH]c1=O`, the growth inhibition in experiment [1] and in experiment [4] was 100% (active) in each case. Also, the inhibition in experiment [2] was 2%; in experiment [3] it was 5%. Besides, the result in experiment [5], in experiment [6], in experiment [7] and in experiment [8] was inactive.

As to `CCCCCCN1CCCN(Cc2ccc(C(=O)Nc3ccc(C)c(F)c3)cc2)CC1`, the growth inhibition was 58% (active) in experiment [1] and 92% (active) in experiment [4]. Further, the inhibition in experiment [2] was 47%; in experiment [3] it was 0%. For the same molecule, the result in experiment [5], in experiment [6], in experiment [7] and in experiment [8] was inactive.

On to `c1ccc(-c2cc3cccc(-c4nc5ccncc5[nH]4)c3o2)cc1`, for which the values for the growth inhibition in experiment [1] and in experiment [4] were 95% (active) and 100% (active), respectively. Moreover, the inhibition in experiment [2] is 37%; in experiment [3], -6%. In addition, the outcome in experiment [5], in experiment [6], in experiment [7] and in experiment [8] was inactive.

For the molecule `O=C(Cc1cnc[nH]1)Nc1ccc(-c2ccc(-c3nc4ccccc4[nH]3)s2)cc1`, the growth inhibition in experiment [1] was 34%; in experiment [4], 90% (active). Moreover, the values for the inhibition in experiment [2] and in experiment [3] were 44% and 1%, respectively. In addition, the outcome in experiment [5], in experiment [6], in experiment [7] and in experiment [8] was inactive.

As to `CN1CCC(N(Cc2ccc(-c3ccc(C(F)(F)F)cc3)nc2)C(=O)Cn2c(CCc3cccc(F)c3F)cc(=O)c3ccccc32)CC1`, the results for the growth inhibition in experiment [1] and in experiment [4] were 85% (active) and 91% (active), respectively. In addition, the inhibition was 60% (active) in experiment [2] and 3% in experiment [3]. In addition, the outcome in experiment [5], in experiment [6], in experiment [7] and in experiment [8] was inactive.

As for `CCC(CC)(Cc1ccccc1)NC(=O)[C@H](Cc1ccc(OC)c(OC)c1)Nc1ccc(C#N)c2ccccc12`, the growth inhibition in experiment [1] is 69% (active); in experiment [4] it was 90% (active). Also, the values for the inhibition in experiment [2] and in experiment [3] were 16% and 0%, respectively. Moreover, the outcome in experiment [5], in experiment [6], in experiment [7] and in experiment [8] was inactive.

Regarding `CCC(CCON1C(N)=NC(N)=NC1(C)C)c1ccc(Cl)c(Cl)c1` (stereo not given), the growth inhibition was 98% (active) in experiment [1] and 94% (active) in experiment [4]. Further, the inhibition in experiment [2] is 68% (active); in experiment [3] it was -7%. In addition, the result in experiment [5], in experiment [6], in experiment [7] and in experiment [8] was inactive.

Take `Cc1ccnc(NC(=O)c2cc(-c3cccc([N+](=O)[O-])c3)nc3onc(C)c23)c1`: the growth inhibition in experiment [1] is 44%; in experiment [4], 91% (active). Moreover, the inhibition in experiment [2] is 5%; in experiment [3] it was -1%. Besides, the result in experiment [5], in experiment [6], in experiment [7] and in experiment [8] was inactive.

Consider `CC(C)C[C@H]1c2[nH]c3ccc(Cl)cc3c2CCN1C(=O)CCc1ccccc1`, for which the results for the growth inhibition in experiment [1] and in experiment [4] were 81% (active) and 95% (active), respectively. Also, the inhibition in experiment [2] was -2%; in experiment [3], 6%. Besides, the outcome in experiment [5], in experiment [6], in experiment [7] and in experiment [8] was inactive.

As to `COc1ccc2nc(C)cc(Nc3ccc(Oc4ccc(Cl)cc4)c(Cl)c3)c2c1`, the growth inhibition is 100% (active) in experiment [1] and 101% (active) in experiment [4]. The inhibition is 48% in experiment [2] and -2% in experiment [3]. The result in experiment [5], in experiment [6], in experiment [7] and in experiment [8] was inactive.

Turning to `O=C(NCc1ccc(F)cc1)Nc1cccc(-c2ccc(-c3nc4ccccc4[nH]3)cc2)c1`, the growth inhibition in experiment [1] is 49%; in experiment [4], 101% (active). In addition, the inhibition was 45% in experiment [2] and 2% in experiment [3]. The outcome in experiment [5], in experiment [6], in experiment [7] and in experiment [8] was inactive.

For the molecule `CN1CCN(CC(=O)Nc2cccc(-c3ccc(-c4nc5ccc(C(F)(F)F)cc5[nH]4)cc3)c2)CC1`, the growth inhibition in experiment [1] is 94% (active); in experiment [4], 102% (active). Besides, the inhibition in experiment [2] was 37%; in experiment [3] it was -3%. Besides, the outcome in experiment [5], in experiment [6], in experiment [7] and in experiment [8] was inactive.

On to `COc1cc(Nc2nccc(N3CCC(NC(=O)c4cccc(C#N)c4)C3)n2)cc(OC)c1OC` (stereo not given), for which the growth inhibition was 76% (active) in experiment [1] and 91% (active) in experiment [4]. Also, the inhibition in experiment [2] was 13%; in experiment [3], -8%. Further, the result in experiment [5], in experiment [6], in experiment [7] and in experiment [8] was inactive.

Consider `CC(C)(C)c1ccc2nc(-c3ccc(/C=C/C(=O)NC4CCN(Cc5ccccc5)CC4)cc3)[nH]c2c1`, for which the growth inhibition in experiment [1] was 96% (active); in experiment [4] it was 101% (active). The inhibition was 45% in experiment [2] and -2% in experiment [3]. The result in experiment [5], in experiment [6], in experiment [7] and in experiment [8] was inactive.

As for `O=C(Nc1ccc(Cl)c(C(F)(F)F)c1)c1ccc(Cl)c([N+](=O)[O-])c1`, the growth inhibition in experiment [1] was 18%; in experiment [4], 87% (active). Besides, the inhibition is 20% in experiment [2] and -2% in experiment [3]. Moreover, the outcome in experiment [5], in experiment [6], in experiment [7] and in experiment [8] was inactive.

For `O=C(Nc1cccc(C(F)(F)F)c1)c1cccc(S(=O)(=O)NCC2CCCN(Cc3ccccc3)C2)c1` (stereo not given), the growth inhibition in experiment [1] is 3%; in experiment [4] it was 94% (active). The inhibition in experiment [2] was 17%; in experiment [3], 2%. Moreover, the result in experiment [5], in experiment [6], in experiment [7] and in experiment [8] was inactive.

As for `O=C(Nc1cccc(-c2cccc(-c3nc4ccccc4[nH]3)c2)c1)Nc1ccc(F)c(F)c1F`, the growth inhibition was 95% (active) in experiment [1] and 98% (active) in experiment [4]. Also, the inhibition in experiment [2] was 78% (active); in experiment [3], -1%. The outcome in experiment [5], in experiment [6], in experiment [7] and in experiment [8] was inactive.

Take `COc1ccc(NC(=O)[C@H](CC(C)C)Nc2cc(C)nc(NCc3cccc(C)c3)n2)cc1`: the growth inhibition in experiment [1] was 90% (active); in experiment [4], 101% (active). The inhibition in experiment [2] is 24%; in experiment [3] it was -1%. In addition, the result in experiment [5], in experiment [6], in experiment [7] and in experiment [8] was inactive.
